The values that follow come from PubChem BioAssay (EPA / NIEHS).

One may read the AC50 as the concentration at which the activity in the assay is half-maximal.

The source made the active and inactive calls. The calls were made as follows: active = hit-call score of the fitted dose curve at least 0.9, where 1 is the maximum; inactive = score below 0.9.

The nature of the test: ATG_DR4_LXR_CIS: Attagene CIS-FACTORIAL HepG2 Assay for human Liver X Receptor (LXR), DR4 submotif (AID 2282929). As to conditions: HepG2 Attagene DR4 cis-reporter, mRNA transcription; actives raise or lower the signal. The protocol: ATG_CIS is a cell-based, multiplexed-readout assay that uses HepG2, a human liver cell line, with measurements taken at 24 hours after chemical dosing in a 24-well plate.ATG_DR4_LXR_CIS is one of 52 assay component(s) measured or calculated from the ATG_CIS assay. It is designed to make measurements of mRNA induction, a form of inducible reporter, as detected with fluorescence intensity signals by Reverse transcription polymerase chain reaction (RT-PCR) and Capillary electrophoresis technology.Data from the assay component ATG_DR4_LXR_CIS was analyzed into 1 assay endpoint. This assay endpoint, ATG_DR4_LXR_CIS, was analyzed with bidirectional fitting relative to DMSO as the negative control and baseline of activity. Using a type of inducible reporter, measures of mRNA for gain or loss-of-signal activity can be used to understand the reporter gene at the transcription factor-level as they relate to the gene NR1H2 and NR1H3. Furthermore, this assay endpoint can be referred to as a primary readout, because this assay has produced multiple assay endpoints where this one serves a reporter gene function. To generalize the intended target to other relatable targets, this assay endpoint is annotated to the nuclear receptor intended target family, where the subfamily is non-steroidal.
Human liver HepG2 cells are transiently transfected with multiple reporter transcription units (MRTUs) in 6-well plates using FuGene 6 reagent (Roche; 3 ml FuGene/1 mg DNA). The MRTU constructs are regulated by a cis-regulating element (promoter). […] A major difference between the CIS and TRANS system is that in CIS activities of endogenous TFs are measured, whereas the TRANS assay evaluates changes in activities of exogenous, chimeric NR-Gal4 proteins. […] At the end of 24 hour incubation, total RNA was isolated using TriZol reagent (Invitrogen). The isolated RNA is then reverse-transcribed using oligo(dT) primer and Mo-MLV reverse transcriptase (Invitrogen) with DNAse I (Ambion) treatment for 30 min. The one-tenth of the produced cDNA was amplified by PCR using Taq DNA polymerase (Invitrogen) and two reporter sequence-specific primers. The PCR products were fluorescently labeled by primer extension with 6-arboxyfluorescein (6-FAM) 5'-labeled reporter sequence-specific primer (2 min at 95 C, 20 s at 68 C and 10 min at 72 C) and these products were digested with 5U of HpaI (New England Biolabs) for 2h at 37 C. The fragments were purified using Qiaquick PCR columns (Qiagen), analyzed on an ABI 3130xL genetic analyzer (Applied Biosystems) with peak positions identified by using a set of X-rhodamine (ROX)-labeled MapMarker1000 molecular weight standards (BioVentures). The raw capillary electrophoresis data was processed using Attagraph software (Attagene).
As for `Cc1cc(C)c(C)c(O)c1`, the result was inactive. On to `COC(F)(F)C(F)(C(F)(F)F)C(F)(F)F`, for which the result was inactive. As for `CCCCCCCCCCC=CC#N`, the concentration at half-maximal activity (AC50) is 100 µM (active). As to `COCCOCCOCCOCCOC`, the molecule was called inactive.

`NC(=O)N=NC(N)=O`: the result was inactive. Regarding `CCC(=O)Oc1ccc(/C(CC)=C(\CC)c2ccc(OC(=O)CC)cc2)cc1`, the AC50 was 6.03 µM (active). On to `O=C1C=CC(=O)O1`, for which the call was inactive. `O=P(O)(O)Oc1ccccc1`: the molecule was classed as inactive. On to `COc1ccc2nc(N)sc2c1`, for which the molecule was called inactive.

`COC(=O)c1ccccc1OC`: the result was inactive. Regarding `Oc1ccc(Cl)cc1Cc1cc(Cl)ccc1O`, the AC50 is 7.95 µM (active). In the case of `C=C[Si](OC(C)=O)(OC(C)=O)OC(C)=O`, the result was inactive. The same measure, in the same setting: under `CC(=O)c1ccc[nH]1` stands “inactive”; under `CC(C)(C)c1n[nH]c(=O)n(N)c1=O`, “inactive”. `COCCCOCCCOC`: the molecule was called inactive. As to `C=CC=CC=CCCCCC`, the result was inactive. Same read-out and setting: under `Cc1cnc(NC(=O)C2=C(O)c3ccccc3S(=O)(=O)N2C)s1` stands “inactive”; under `C[C@]12C=CC(=O)C=C1CC[C@@H]1[C@@H]2[C@@H](O)C[C@@]2(C)[C@H]1CC[C@]2(O)C(=O)CO`, “inactive”; under `O=C(c1ccccc1)c1ccc(O)c(O)c1O`, “inactive”. Same read-out and setting: under `NC(=O)NNC(N)=O` stands “inactive”; under `O=Cc1ccc(CO)o1`, “inactive”; under `COCc1c(C(C)C)nc(C(C)C)c(/C=C/[C@@H](O)C[C@@H](O)CC(=O)O)c1-c1ccc(F)cc1`, “inactive”. Same read-out and setting: next, `CCCCC(CC)COC(=O)c1ccccc1O` (stereo not given): “inactive”. Consider `Nc1ccc(N=Nc2ccccc2)c(N)n1`, for which the concentration at half-maximal activity (AC50) is 48.5 µM (active). Turning to `COC=O`, the molecule was called inactive.

As for `C1CN(SSN2CCOCC2)CCO1`, the molecule was classed as inactive.

Take `CC(=O)Nc1ccc2c(c1)Cc1cc(NC(C)=O)ccc1-2`: the molecule was classed as inactive. Turning to `c1ccc(CNCc2ccccc2)cc1`, the molecule was called inactive. The same measure, in the same setting: next, `O=C1c2ccccc2C(=O)C1c1nc2ccccc2c(Br)c1O`: “inactive”. For `CCCCC/C=C\C/C=C\CCCCCCCC(=O)OC`, the outcome was inactive.

Consider `NNC(=O)c1cccc(C(=O)NN)c1`, for which the molecule was classed as inactive. Same read-out and setting: next, `CCO[Si](CCCN=C=O)(OCC)OCC`: “inactive”. As for `CCOC(=O)N1CCC(=C2c3ccc(Cl)cc3CCc3cccnc32)CC1`, the AC50 is 9.1 µM (active). Consider `O=C(O)CC(C(=O)O)C(CC(=O)O)C(=O)O` (stereo not given), for which the molecule was called inactive. On the same count and under the same terms, under `CCCCCCCC(C)=O` stands “inactive”. As for `CCC(Cc1ccccc1)(C(=O)c1ccc(N2CCOCC2)cc1)N(C)C` (stereo not given), the result was inactive. On the same count and under the same terms, next, `CC1(C)O[C@@H]2C[C@H]3[C@@H]4C[C@H](F)C5=CC(=O)C=C[C@]5(C)[C@@]4(F)[C@@H](O)C[C@]3(C)[C@]2(C(=O)CO)O1`: “inactive”; `Cc1cc(=O)n(-c2ccccc2)n1C`: “inactive”; `CC1(C)O[C@@H]2C[C@H]3[C@@H]4C[C@H](F)C5=CC(=O)CC[C@]5(C)[C@H]4[C@@H](O)C[C@]3(C)[C@]2(C(=O)CO)O1`: “inactive”.

As to `O=C1CCCC1`, the result was inactive.
